Experimental data taken from the supplement of paper PMC3334620.
Whole data set: some 33,000 sequences, median “E-score (-0.5 to 0.5)” near -0.032, cut for the highest 2% near 0.36. What follows is part of a selection rich in the highest values, with near analogues and random picks from the rest.

Target: T1, Sko1 (UniProt Q02100)
T1 sequence: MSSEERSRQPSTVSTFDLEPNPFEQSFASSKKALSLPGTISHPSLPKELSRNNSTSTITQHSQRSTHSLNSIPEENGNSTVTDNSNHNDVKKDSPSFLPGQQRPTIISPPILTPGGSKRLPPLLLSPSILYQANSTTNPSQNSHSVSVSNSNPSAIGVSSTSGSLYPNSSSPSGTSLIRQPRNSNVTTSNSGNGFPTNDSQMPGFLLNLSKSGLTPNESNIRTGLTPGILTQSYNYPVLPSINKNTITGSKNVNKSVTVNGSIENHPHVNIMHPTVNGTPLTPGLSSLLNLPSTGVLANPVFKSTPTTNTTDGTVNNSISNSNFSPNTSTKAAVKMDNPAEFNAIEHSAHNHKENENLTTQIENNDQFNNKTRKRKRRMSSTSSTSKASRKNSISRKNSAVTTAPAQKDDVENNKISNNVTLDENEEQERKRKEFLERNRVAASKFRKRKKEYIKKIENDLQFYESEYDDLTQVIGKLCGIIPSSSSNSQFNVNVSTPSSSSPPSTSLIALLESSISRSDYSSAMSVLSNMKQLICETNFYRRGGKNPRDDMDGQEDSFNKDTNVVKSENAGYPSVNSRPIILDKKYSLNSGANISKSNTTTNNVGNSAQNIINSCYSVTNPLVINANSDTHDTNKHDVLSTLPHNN
Assay: PBM E-score (8-mer binding enrichment) (E-score (-0.5 to 0.5)); higher = stronger / more preferred TF binding
Conditions: protein concentration: 200 nM; construct: GST-full length
Protocol: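 Universal 'all 10-mer' protein binding microarrays (Agilent AMADID 015681) probed with GST-tagged S. cerevisiae TFs (full-length or DBD) made by in vitro transcription/translation (PURExpress), about 100-200 nM. Bound TF was detected with fluorescent anti-GST. Each ungapped 8-mer (which stands for itself and its reverse complement) is scored by the PBM enrichment score (E-score), a modified Wilcoxon-Mann-Whitney statistic from -0.5 to +0.5, computed with the Universal PBM Analysis Suite. Scale: above 0.35 generally sequence-specific binding.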

Sequence | PBM E-score
CCAAAGAC | -0.098
CATTTACG | 0.369
CGCGTACA | 0.209
CGTAGGTC | 0.284
ATGTCGGC | -0.12
GCGTAATA | 0.421
GTGATGTA | 0.397
AAAACGTG | 0.304
CCACGTAG | 0.377
ACGTTTCC | 0.294
AGATACCC | -0.0725
AATTTACG | 0.332
ACAACTAA | 0.161
ATGAGCGA | 0.102
ACTGGTTC | -0.132
AGACTATA | 0.00094
CCGAGATC | -0.237
CGATGGGA | -0.0417
CCAGCGTC | -0.229
GCACGTAC | 0.34
GCACAGGC | -0.115
AGTCTTAA | -0.164
AAGCGGAA | -0.0292
GGTCACGA | -0.0631
CTTTGGAA | -0.0181

Sequence | PBM E-score
GACACGTC | 0.382
CGTCATGC | 0.469
CGTAACTA | 0.381
ATTTACGC | 0.281
GCGTATAA | 0.271
ACGCGTCT | 0.192
GGTAAACA | 0.136
CTGACGCC | 0.159
CTTACTTA | 0.0934
CGGTCATC | -0.0713
ATGACATG | 0.357
CAAGGTCA | -0.144
ACGCAAGG | 0.316
ACCATTAG | 0.0481
ATAACCAT | 0.057
GTGTCATA | 0.298
CATCATCA | 0.361
GGACGAAA | -0.0622
ATTGTTGC | 0.236
AACGTACC | 0.223
AACGTCAG | 0.429
TCTCGTAA | 0.276
CGGCGTGA | -0.0945
ACAGTCTG | -0.171
AACTCACC | -0.0504

Sequence | PBM E-score
CACACGTA | 0.45
GACGTAAA | 0.456
GTACCCCA | -0.19
ACGTGCCG | 0.243
GACGTGCA | 0.389
GAGCTACC | -0.212
CGTCAAAC | 0.253
ACATCATG | 0.393
ATGCGTAG | 0.3
CTGAAAGA | -0.0455
AAATTCGT | 0.339
ACGTGATG | 0.442
AGTAATGC | 0.0678
CACGTACC | 0.407
GTGATCAA | 0.189
CTGACGTC | 0.482
GGTACGCA | 0.268
AGGCCGCC | -0.182
ATACGAAC | 0.256
GATTACCC | -0.0418
GATACGTA | 0.48
CGATTACC | -0.0987
CGATTGGA | -0.0798
CTTACGAC | 0.16
CCGTGACC | -0.28

Sequence | PBM E-score
CGAATACG | 0.406
AATACGCT | 0.186
ACCTCCGG | -0.282
CGTCACCC | 0.409
AACGTAGG | 0.336
AACGTCCT | 0.0619
CGACGCCA | 0.174
AATACGAG | 0.244
AATAGCCA | 0.204
CAGGGAGG | -0.23
AGACGCAC | 0.104
GTACGTAA | 0.487
GACGGGCA | -0.145
ATTGTGCA | 0.076
ACCGACGC | 0.0727
CTTGTTAC | 0.094
ACGGAAAT | 0.226
CCGTGGTA | -0.172
GTTGCGTA | 0.422
AGGTTGTA | 0.15
CGAGCACG | 0.0337
ACACGTGT | 0.407
CAGTGACG | 0.408
ACGTCGTC | 0.387
AGTACGAA | 0.312

Sequence | PBM E-score
ATGCACTG | -0.0475
CTTAGGTC | 0.0974
CCGCAACC | -0.2
GGTCATAC | 0.021
CAACATCA | 0.294
AGCCAATG | -0.049
CCTACTTA | -0.00728
ACCACAGC | -0.195
AATTACGT | 0.492
AGTCATTA | 0.032
CGTAAGAC | 0.4
AACACCAA | 0.109
ACCCATAA | -0.118
CATACGCC | 0.182
AATTACCC | 0.0055
CACGTCGA | 0.278
ACACGTTC | 0.214
ACCAACAA | 0.147
GACACTTA | -0.00276
ACGCGTAC | 0.307
AGTATTAC | 0.331
TAAGCAGA | -0.00339
ACGTTTAA | 0.406
CACGTGTC | 0.357
CGATTACA | 0.106

Sequence | PBM E-score
CCGTGACG | 0.396
ACGCCTGA | 0.15
CTGACGAC | 0.342
GTAATGGA | 0.402
CTGCGTCC | -0.112
ATCCACGC | -0.0735
ATTTCGTA | 0.372
AGACGTCC | 0.281
ACGCGTCA | 0.436
GACTCTGA | -0.104
TAAGGGAA | 0.108
CTAACTTA | 0.00938
AGAGCGAT | -0.16
GACCTAGA | 0.0106
CCCTATGA | 0.0198
CGCTTAAA | 0.0298
AAATTACG | 0.439
GGTCGTTA | -0.0165
CGTAGCAC | 0.295
TCGTACGA | 0.282
CAGCCCTC | -0.334
GGATGCAC | -0.16
CCTCGGCG | -0.0614
GCGGACGC | -0.0227
CGCTCTCA | -0.0854

Sequence | PBM E-score
TACTAGAA | 0.124
CGTGCGTA | 0.382
AAGGCTGT | -0.282
CATCCTGA | 0.0812
ACCCTGAT | -0.0969
AAGTAGCT | 0.0695
AAAACAGT | 0.0855
ACTTTCGG | 0.0182
AGTAGGAA | -0.0265
AGACAGAT | 0.0457
AGGGCGAC | -0.2
GCCGAGAC | -0.218
ACGTTAGG | 0.244
AACGCGTA | 0.287
AACGTCCA | 0.245
GTGTCCAA | 0.142
ACCTCCAA | -0.189
GTAACTTA | 0.262
AACTTTAG | 0.247
CTAATATA | 0.302
CACACGTC | 0.446
AGCGAACC | 0.0124
